Compound activity: PubChem BioAssay, several laboratories
Only a selection was taken, and hits are over-represented in it overall.
E coli WT exp – E. coli BW25113 growth inhibition, expanded screen; OD600 absorbance; growth inhibition, % at 100 µM; AID 710; 98,000 compounds, 0.15% hits;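 active = growth inhibition above about 50% at one test dose, limit read from the data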;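 note: growth measured after 20 h incubation at 37 °C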
CD11b adhes inh – CD11b/CD18-fibrinogen binding inhibition; inhibition, % at 10 µM; K562 CD11b/CD18 adhesion to fibrinogen, ATPlite luminescence; Mn2+ added to activate the integrin; P05107+P11215; 93,000 compounds, 0.54% hits; AID 1497;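 active = primary inhibition of 50% or more at 10 µM, then 40% or more on retest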
Cav32 inh – inhibitors of human Cav3.2 T-type calcium channel | O95180 | Cav3.2-expressing cells, Fluo-4 calcium fluorescence FDSS; hits give low values | B-score at 10 µM | 100,000 compounds, 4% hits | AID 449739;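 active = single-dose well whose peak fluorescence ratio is a statistical outlier from its plate by either plate-standardised score or position-corrected B-score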
Mac1 fbg enh – increases human CD11b/CD18 adhesion to fibrinogen | P05107+P11215 | K562 CD11b/CD18 adhesion to fibrinogen, ATPlite luminescence | activation, % at 10 µM | 93,000 compounds, 0.07% hits;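 active = 10 µM primary screen giving 50% or more activity, confirmed by 40% or more on retest at that dose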
The depositor's hits bear a star.

O=C1c2ccccc2C(Nc2ccc3c(c2)OCCO3)N1Cc1ccccc1 (centres undefined) was read as E coli WT exp -8.0, CD11b adhes inh 13.4, Cav32 inh -6.19* and Mac1 fbg enh 6.3.
Screening COc1ccc(Cl)cc1S(=O)(=O)N1CCN(c2ccc(F)cc2)CC1 returned E coli WT exp -12.0 and Cav32 inh -3.66*.
`COc1ccc(CC(=O)Nc2ccc(C(=O)Nc3ccccc3C(=O)O)cc2)cc1OC` gave CD11b adhes inh -37.4 and Mac1 fbg enh -3.2.
For Cc1ccc([N+](=O)[O-])cc1NC(=S)NC(=O)c1cccs1 the results were CD11b adhes inh 10.4 and Mac1 fbg enh 25.3.
COc1cc(NC(=O)CCCc2c[nH]c3ccccc23)cc(OC)c1 was read as CD11b adhes inh 10.4 and Mac1 fbg enh 1.7.
N#CC1(c2ccc(NC(=O)c3ccccc3F)cc2)CCCC1 was read as CD11b adhes inh 38.3 and Mac1 fbg enh -0.8.
CCOc1cc(CNc2ccc(N(C)C)cc2)cc(Br)c1OCC(=O)NC(C)(C)C was read as E coli WT exp -2.0, CD11b adhes inh -1.1, Cav32 inh -0.766 and Mac1 fbg enh 5.5.
O=C(CCc1nc(-c2ccccc2)c(-c2ccccc2)o1)OCc1ccc(Br)cc1 was read as E coli WT exp -5.0, CD11b adhes inh -39.4, Cav32 inh -3.51 and Mac1 fbg enh 6.9.
`CCN(CC)c1ccc2cc(-c3nnc(-c4ccncc4)o3)c(=O)oc2c1` gave E coli WT exp -7.0, CD11b adhes inh -11.7, Cav32 inh -4.02* and Mac1 fbg enh -2.4.
Screening CCn1nc(C(=O)Nc2cccc3ccccc23)c(Cl)c1Cl returned E coli WT exp -2.0, CD11b adhes inh 5.1, Cav32 inh -5.71* and Mac1 fbg enh -1.8.
Screening C=CCn1c(Cc2cccs2)nnc1SC/C=C/c1ccccc1 returned E coli WT exp -5.0, CD11b adhes inh 17.3, Cav32 inh -1.76 and Mac1 fbg enh -0.9.
CCOc1cc2c3c(c1)C1(Nc4ccccc4S1)C(=O)N3C(C)(C)CC2C (centres undefined) was read as E coli WT exp -5.0, CD11b adhes inh 0.7, Cav32 inh -4.22* and Mac1 fbg enh 1.1.
N#CC1=C(N)Oc2cc(O)ccc2C1c1ccncc1 (centres undefined) was read as E coli WT exp 11.0, CD11b adhes inh -14.5, Cav32 inh -4.64* and Mac1 fbg enh 2.1.
Screening CCCCOCCCNc1ncnc2c1[nH]c1ccccc12 returned E coli WT exp 31.0, CD11b adhes inh 100.3*, Cav32 inh -4.68* and Mac1 fbg enh -5.8.
`CCn1ncc(/C=N/NS(=O)(=O)c2ccc(Cl)cc2)c1C` gave E coli WT exp 13.0, CD11b adhes inh -3.8, Cav32 inh 0.377 and Mac1 fbg enh -2.0.
Screening CCOC(=O)c1sc(C)c2c1NC(C)(c1cccs1)NC2=O (centres undefined) returned E coli WT exp -5.0, CD11b adhes inh -45.1, Cav32 inh -0.814 and Mac1 fbg enh 1.6.
For COc1ccc(S(=O)(=O)Nc2cc(Sc3ncn[nH]3)c(O)c3ccccc23)cc1 the results were E coli WT exp 17.0, CD11b adhes inh 89.8* and Mac1 fbg enh -5.1.
Screening COc1ccc(-n2c(SCC(=O)Nc3nc(C)cs3)nnc2-c2ccoc2C)cc1 returned Cav32 inh -6.54*.
O=C(CSC1=NS(=O)(=O)c2ccccc21)Nc1ccccc1 was read as E coli WT exp 13.0, CD11b adhes inh 72.1*, Cav32 inh -1.6 and Mac1 fbg enh -5.5.
Screening CC(=O)N1N=C(c2ccc3nccnc3c2)CC1c1ccccc1 (centres undefined) returned E coli WT exp -1.0, CD11b adhes inh -4.6, Cav32 inh 1.59 and Mac1 fbg enh -3.0.
For O=C(Cc1ccc(Br)cc1)c1ccc(O)cc1O the results were E coli WT exp 59.0*, CD11b adhes inh 77.5*, Cav32 inh -8.57* and Mac1 fbg enh -4.3.
CN(Cc1ccccc1)c1nc(N)c([N+](=O)[O-])c(Nc2cccc(F)c2)n1 was read as E coli WT exp -6.0, CD11b adhes inh 11.4, Cav32 inh -0.511 and Mac1 fbg enh -1.2.
Screening Cc1sc2nc(CN3CCCCC3)nc(Cl)c2c1C returned CD11b adhes inh 5.2 and Mac1 fbg enh -2.3.
O=C(Cn1cc(C(F)(F)F)cc(Cl)c1=O)NCCc1ccccc1 was read as CD11b adhes inh -9.5 and Mac1 fbg enh 1.3.
CCNC(=O)NC(=O)CSc1nc2ccccc2n1CCOC was read as E coli WT exp -5.0, CD11b adhes inh -6.1, Cav32 inh 0.197 and Mac1 fbg enh -5.1.
Screening C=CCn1c(SCC(=O)Nc2c(C)n(C)n(-c3ccccc3)c2=O)nc2sc(C)c(-c3ccccc3)c2c1=O returned E coli WT exp -11.0 and Cav32 inh -2.41.
`CCCn1c(CCC(=O)Nc2ccccc2Cc2ccccc2)nc2cc(S(=O)(=O)N3CCOCC3)ccc21` gave E coli WT exp -5.0, CD11b adhes inh -3.4, Cav32 inh -9.59* and Mac1 fbg enh -4.3.
For Cc1ccc(C(C(=O)NC2CCCC2)N(C(=O)Cc2cccs2)c2ccc(C)c(C)c2)o1 (centres undefined) the results were E coli WT exp 2.0, CD11b adhes inh -5.1, Cav32 inh -2.31* and Mac1 fbg enh 1.3.
Cc1ccc(C(=O)CSC2=C(C#N)C(c3ccco3)C3=C(CCCC3=O)N2)cc1 (centres undefined) was read as E coli WT exp -13.0, CD11b adhes inh 14.0, Cav32 inh 0.604 and Mac1 fbg enh -5.1.
Screening CC(C)CNS(=O)(=O)c1ccc(CCC(=O)O)cc1 returned E coli WT exp 3.0, CD11b adhes inh -3.9, Cav32 inh -0.3 and Mac1 fbg enh -0.9.
Screening CCCn1nc2cc(C(=O)N(CC)c3ccc(OC)cc3)ccc2c1OCC returned E coli WT exp 2.0 and Cav32 inh -0.563.
N#Cc1c(C(F)(F)F)cc(-c2ccc(Cl)cc2)[nH]c1=O was read as E coli WT exp 18.0, CD11b adhes inh 104.1*, Cav32 inh -8.68* and Mac1 fbg enh -11.2.
`COc1ccc(CNC(=O)C(=O)NCC2OCCN2S(=O)(=O)c2cccs2)cc1` (centres undefined) gave Cav32 inh -4.87*.
Screening Cc1ccc(CNC(=O)CSc2c3c(nc4cc(Cl)ccc24)CCCC3)o1 returned E coli WT exp -2.0, CD11b adhes inh 8.0, Cav32 inh -1.37 and Mac1 fbg enh -1.1.
CCCNC(=O)Cn1nc([N+](=O)[O-])c([N+](=O)[O-])c1C was read as CD11b adhes inh -22.6 and Mac1 fbg enh -6.3.
Screening CNC(=S)N1N=C(c2ccc(Br)cc2)CC1c1ccc(Br)cc1 (centres undefined) returned E coli WT exp -8.0, CD11b adhes inh -6.2, Cav32 inh -6.65* and Mac1 fbg enh -3.6.
Screening COc1ccc(C(=O)NC(=S)NNC(=O)Cc2cccs2)cc1 returned E coli WT exp 43.0, CD11b adhes inh 2.5, Cav32 inh -4.92* and Mac1 fbg enh -3.2.
For O=[N+]([O-])c1cc(Cl)cc(/C=N\Nc2ccccn2)c1O the results were E coli WT exp 22.0, CD11b adhes inh -3.5, Cav32 inh -3.75* and Mac1 fbg enh -5.3.
Screening O=C(Nc1ccccc1)c1ccc(CN2CCC(Cc3ccccc3)CC2)cc1 returned Cav32 inh -0.257.
Screening CC(C)C[C@H]1C(=O)N2CCC[C@H]2[C@]2(O)O[C@](NC(=O)[C@@H]3C=C4c5cccc6[nH]c(Br)c(c56)CC4N(C)C3)(C(C)C)C(=O)N12 (some centres undefined) returned Cav32 inh -4.76*.
CCOc1cc(C2C(C(=O)OCC(C)C)=C(C)N=C3SCCC(=O)N32)ccc1OC(C)=O (centres undefined) was read as E coli WT exp 4.0, CD11b adhes inh 3.5, Cav32 inh -2.71 and Mac1 fbg enh -4.6.
